Growth inhibition data for 21 compounds are collected here from PubChem BioAssay (NCI).

SMILES strings stand for the structures. This is part of a sample that, as a whole, favours compounds with a hit. Of some 79,000 tested, about 15% had one in any assay. Unmarked numbers belong to inactive results. Active and inactive are the calls of the source. No stated cut-off is given here; in the data, active means growth inhibition above about 70%; inactive means the rest.

A short description of test [1]: NCI Yeast Anticancer Drug Screen. Data for the rad50 strain (AID 155).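 Further: 0% = growth of vehicle-only cultures of the same strain.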 The note with it: S. cerevisiae rad50 strain growth inhibition; at 50.0 µM; active compounds read high. The method in brief:
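Cells are treated with compound, grown, and their growth is then scored against vehicle-only cultures of the same repair-deficient yeast strain.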

Test [2] is described as follows: NCI Yeast Anticancer Drug Screen. Data for the mec2-1 strain (AID 157). Conditions: S. cerevisiae mec2-1 strain, at 50.0 µM, active compounds read high. An outline of the steps: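 Vehicle-treated cultures served as reference for growth inhibition of compound-exposed mec2-1 yeast.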
Test [3] is described as follows: NCI Yeast Anticancer Drug Screen. Data for the sgs1 mgt1 strain (AID 161).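 Further: 0% = growth of cultures given vehicle only.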 Conditions: S. cerevisiae sgs1 mgt1 strain, at 50.0 µM, active compounds read high. The method in brief:
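Mutant yeast exposed to compound; growth scored against vehicle-only wells.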

Test [4] can be described thus: NCI Yeast Anticancer Drug Screen. Data for the cln2 rad14 strain (AID 165).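 Further: 0% = growth equal to vehicle treated cultures.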 The note with it: S. cerevisiae cln2 rad14 strain, at 50.0 µM, active compounds read high. The method in brief:
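Each compound was tested on cln2 rad14 yeast. Inhibition of growth was calculated against vehicle-exposed controls.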

Test [5] can be described thus: NCI Yeast Anticancer Drug Screen. Data for the bub3 strain (AID 167). Conditions: S. cerevisiae bub3 mutant strain, at 50.0 µM, active compounds read high. An outline of the steps:
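Part of a panel of yeast mutants defective in DNA damage repair or cell cycle regulation. Each strain is grown with compound, and inhibition is calculated relative to solvent-treated cultures.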

A short description of test [6]: NCI Yeast Anticancer Drug Screen. Data for the mlh1 rad18 strain (AID 175). The note with it: S. cerevisiae mlh1 rad18 strain growth inhibition; at 50.0 µM; active compounds read high. The method in brief:
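Vehicle-treated cultures served as the reference for growth inhibition in a yeast strain carrying DNA damage repair alterations exposed to each compound.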

On to `O=C(Nc1ccc2ncccc2c1)Nc1ccc2ncccc2c1`, for which the growth inhibition is 12.9% in test [1]; -12.8% in test [2]; 4.2% in test [3]; -4.85% in test [4]; -10.4% in test [5]; 21.4% in test [6].

With `O=C(Nc1ccccc1)OCC(CN1CCCCC1)OC(=O)Nc1ccccc1` (stereo unspecified), the growth inhibition in test [1] was -35.7%; in test [2], -38%; in test [3] it was -13.8%; in test [4], 5.55%; in test [5] it was -23.8%; in test [6] it was -37.1%.

`CC(C)C/C(CC(=O)CCC(=O)Nc1ccccc1[N+](=O)[O-])=N\NC(=O)c1cc2ccccc2cc1O`: the growth inhibition in test [1] is 17.8%; in test [2] it was 24.1%; in test [3], -11.8%; in test [4], 26.2%; in test [5], 9.8%; in test [6], 29.9%.

As to `O=C1CCN(C(=O)C2=CC(=O)OC2)C1`, the growth inhibition in test [1] was -15.2%; in test [2], -1.8%; in test [3], -5.1%; in test [4] it was -33.6%; in test [5] it was 5.15%; in test [6], -2.2%.

Take `Cc1ccc2c(C)cc(=O)n(C)c2c1`: the growth inhibition in test [1] was 4.7%; in test [2], 11.2%; in test [3] it was 9.6%; in test [4], 4.9%; in test [5] it was -0.25%; in test [6] it was 15.1%.

In the case of `Cc1cc(C)c(C(=O)O)c(C)c1Br`, the growth inhibition in test [1] was -3%; in test [2] it was -27.4%; in test [3], -4.85%; in test [4] it was -34.6%; in test [5], 9.1%; in test [6], 4.5%.

Consider `CCCN=C(C)C(C)=NCCC`, for which the growth inhibition in test [1] is -18.7%; in test [2], -15.1%; in test [3], -15.1%; in test [4], -11%; in test [5], -19.4%; in test [6], -11.3%.

As for `CCOC(=O)CNC(=O)CCC(=O)OC`, the growth inhibition in test [1] was -11%; in test [2], -4.8%; in test [3], 17.4%; in test [4], -10.6%; in test [5], 5.55%; in test [6], -9.1%.

Consider `COC(=O)c1c(-c2ccc3c(c2)OCO3)cn(C)c1C`, for which the growth inhibition in test [1] is 5.7%; in test [2], 1.85%; in test [3] it was 24.6%; in test [4], -5.25%; in test [5], 7.55%; in test [6] it was 11.6%.

Take `CC(C)=CC(Cc1ccccc1)S(=O)(=O)c1nc2ccccc2s1` (stereo unspecified): the growth inhibition in test [1] is 8.8%; in test [2] it was 33.4%; in test [3], 12.1%; in test [4], 9.4%; in test [5], 31.2%; in test [6] it was -16.9%.

Regarding `Nc1ccc(C(=O)Nc2ccc3c(ccc4ccccc43)c2)cc1`, the growth inhibition was -5.8% in test [1]; 2.35% in test [2]; 13.8% in test [3]; 1.75% in test [4]; -12.9% in test [5]; 2.35% in test [6].

`CCN(CC)[Si](C)(C)C`: the growth inhibition in test [1] is -24.1%; in test [2] it was -0.2%; in test [3], -9.25%; in test [4] it was -6.65%; in test [5], -21.8%; in test [6], -24.4%.

Take `CSC(=S)Nc1cc(C)cc(C)n1`: the growth inhibition was 29.8% in test [1]; 17.7% in test [2]; 62.1% in test [3]; 38% in test [4]; 42.8% in test [5]; 60.8% in test [6].

`CC(=O)c1cccc(OC(=O)c2ccccc2)c1`: the growth inhibition in test [1] is 23.5%; in test [2] it was 8.3%; in test [3], 35%; in test [4], 10.7%; in test [5] it was 45.1%; in test [6], 30.8%.

With `c1ccc2[nH]cnc2c1`, the growth inhibition in test [1] was 7.85%; in test [2], -1.55%; in test [3] it was 0.65%; in test [4], -4.4%; in test [5], 8.7%; in test [6], -46.8%.

`O=C(Nc1cc(Cl)c(Cl)cc1Cl)Nc1cc(Cl)ccc1Oc1ccc(Cl)cc1S(=O)(=O)O`: the growth inhibition in test [1] was 98% (active); in test [2] it was 99.3% (active); in test [3], 99.2% (active); in test [4], 98.5% (active); in test [5] it was 98.8% (active); in test [6], 98.7% (active).

Consider `Nc1ccccc1SC(CC(=O)c1ccccc1)c1cccc([N+](=O)[O-])c1` (stereo unspecified), for which the growth inhibition in test [1] is -31.1%; in test [2], -26.1%; in test [3], 0.55%; in test [4], -29.6%; in test [5] it was -17.9%; in test [6], -13.5%.

On to `O=C(O)/C=C/C=C/c1ccccc1`, for which the growth inhibition was 8.9% in test [1]; 8.95% in test [2]; 49.9% in test [3]; -2.7% in test [4]; 16.4% in test [5]; 32.8% in test [6].

For `CC(Nc1cc(Cl)ccc1C(=O)O)C(=O)O` (stereo unspecified), the growth inhibition in test [1] is 0.9%; in test [2], 14.7%; in test [3], -9.75%; in test [4], -40.1%; in test [5], -11.2%; in test [6], -8.05%.

Regarding `O=[N+]([O-])c1ccc2c(c1)Cc1cc([N+](=O)[O-])ccc1-2`, the growth inhibition was -12.3% in test [1]; -64.5% in test [2]; -25.4% in test [3]; -181% in test [4]; -54.1% in test [5]; 51.2% in test [6].

Turning to `CC(C)OC(=O)c1ccc(=O)oc1`, the growth inhibition in test [1] was 7.4%; in test [2] it was -5.85%; in test [3] it was -2.4%; in test [4], -8.75%; in test [5], -18.4%; in test [6] it was -5.15%.
